HP1b binding inh: inhibitors of HP1-beta chromodomain binding to methylated histone tails; P83916; AlphaScreen HP1-beta / biotin-H3K9me3 peptide binding; Potency, µM (titrated, usually from 114 µM), for inactives: at the top dose activity change, negative = inhibition, usual class: inhibitors; 390,000 tested, 0.56% active; further: nearly all actives have a fitted effect of over 70% in size
Target sequence (P83916 whole entry, looked up): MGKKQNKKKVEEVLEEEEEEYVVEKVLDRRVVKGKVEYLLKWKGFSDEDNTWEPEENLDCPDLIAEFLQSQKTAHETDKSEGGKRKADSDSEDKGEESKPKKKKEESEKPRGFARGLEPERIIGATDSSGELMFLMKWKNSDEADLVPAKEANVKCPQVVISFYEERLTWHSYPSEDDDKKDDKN
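Compound inhibition of the preformed complex between 50 nM HP1-beta and 50 nM biotinylated H3K9me3 peptide was read by AlphaScreen. Buffer was PBS pH 7.4 with 0.01% Tween-20. Incubations ran 30 min at room temperature, with 10 ug/mL donor/acceptor beads.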
G9a inh: blocks human histone lysine methyltransferase G9a; Potency, µM (doses to about 102 µM), for the others: at the highest dose activity, negative = inhibition, most hits filed as inhibitors; Q96KQ7; G9a H3K9 monomethylation, AlphaScreen, 2 h; 350,000 tested, 8.8% active; AID 504332; further: on the % scale 0 is the no-effect control and ±100 the full control effect; nearly all actives have a fitted effect of over 75% in size
Target sequence (Q96KQ7 913-1193 limits assumed): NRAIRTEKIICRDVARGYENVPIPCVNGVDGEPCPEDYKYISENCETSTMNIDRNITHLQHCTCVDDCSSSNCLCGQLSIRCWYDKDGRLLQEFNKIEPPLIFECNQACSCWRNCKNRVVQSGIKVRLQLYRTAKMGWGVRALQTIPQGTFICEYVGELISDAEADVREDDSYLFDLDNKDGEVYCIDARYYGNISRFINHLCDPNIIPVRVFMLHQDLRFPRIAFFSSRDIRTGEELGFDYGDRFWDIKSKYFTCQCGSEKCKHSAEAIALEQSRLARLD
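Readings reflect AlphaScreen signal from monomethyl-H3K9 antibody detection. HMT at 20 nM; substrate b-H3K9 500 nM; cofactor SAM 20 uM; 2 h RT reaction; compounds tested as titrations in qHTS with 15 min preincubation.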
L3MBTL1 block: L3MBTL1 (human) inhibition; Q9Y468; AlphaScreen L3MBTL1–H3K9me1 peptide binding; Potency, µM (titrated, usually from 57.1 µM), for the others: at the top dose activity, negative = inhibition, actives largely listed as inhibitors; 230,000 tested, 0.66% active; AID 485360; further: on the % scale 0 is the no-effect control and ±100 the full control effect; nearly all actives have a fitted effect of over 60% in size
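L3MBTL1 (50 nM) pre-complexed 30 min with biotinylated H3(1-15)K9me1 peptide (75 nM), then compounds added for 30 min at room temperature; AlphaScreen streptavidin donor/nickel chelate acceptor beads (10 ug/mL final) read after 30 min dark incubation.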
JMJD2A Tudor inh: JMJD2A Tudor domain (human) inhibition; 390,000 tested, 4.4% active; Potency, µM (series often up to 114 µM), for the others: at the highest dose activity change, negative = inhibition, usual class: inhibitors; AlphaScreen JMJD2A-Tudor / H3K4me3 peptide binding; AID 504339; further: on the % scale 0 is the no-effect control and ±100 the full control effect; nearly all actives have a fitted effect of over 50% in size
Sfp inh: blocks B. subtilis Sfp PPTase activity. Q9F4F7. Biochemical Sfp PPTase activity, qHTS. Potency, µM, inactives show largest response in the series, negative = inhibition, most hits filed as inhibitors. 310,000 tested, 3.5% active. AID 1490;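 further: the enzyme is Sfp with the accession as filed and its product quenches rhodamine fluorescence; 0% = enzyme reaction without inhibitor and -100% = no enzyme wells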
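Step 1, compound plus 15 nM Sfp-PPTase, 15 min, room temperature. Step 2, add rhodamine-CoA (5 uM) and BHQ-2-YbbR (12.5 uM). Step 3, read 525/598 nm fluorescence at 0 and 30 min.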
BAZ2B block: blocks human BAZ2B; AlphaScreen BAZ2B-H3K14Ac peptide displacement; Potency, µM (top dose mostly 114 µM), without a hit: top-dose activity change, negative = inhibition, hits mostly inhibitors; 360,000 tested, 4.4% active; AID 504333; further: on the % scale 0 is the no-effect control and ±100 the full control effect; nearly all actives have a fitted effect of over 60% in size
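AlphaScreen luminescence quantifies BAZ2B engagement of H3K14Ac peptide; the protein and biotinylated peptide are both at 50 nM final, buffer PBS pH 7.4 with 0.01% Tween-20, all steps at room temperature.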
Starred values were filed as active, the others as inactive; ? = inconclusive; · = no result given; [ ] = dose if it differs, or a comment. An excerpt weighted towards active compounds, which were near 12% of everything screened. The call rests on the fitted dose curve; in most records, active means well fitted curve in the direction sought with a large enough effect; inconclusive means small, poorly fitted or top-dose-only effect, or another doubt; inactive means no such curve, though single readings can be large; an effect the other way counts as inactive or inconclusive. Potency means the concentration at half of the fitted maximal effect.

SMILES	HP1b binding inh	G9a inh	L3MBTL1 block	JMJD2A Tudor inh	Sfp inh	BAZ2B block
O=S1(=O)N=C(Oc2cccc(-c3ccccc3)c2)c2ccccc21	·	·	·	-13%	·	·
Cc1ccc(N(CC(=O)NCCc2ccccc2)S(=O)(=O)N(C)C)cc1	20%	-27%[59 µM]	·	-17%	·	-1%
CC(=O)c1ccc(-c2ccc(C(=O)NC3CC(C)(C)NC(C)(C)C3)o2)cc1	17%	40µM*	8%	-22%	·	-4%
COCCCn1c(=S)[nH]c(C)c(C)c1=O	27%	·	50%	22µM*	?	10%
CCC(C)[C@H](NC(=O)N1CCN(C)CC1)C(=O)OC (some centres not stated)	41%	21%	11%	-11%	8%	3%
CN(C)c1ccc(CNC(=O)C2CCN(S(=O)(=O)c3ccc4c(c3)CCCC(=O)N4)CC2)cc1	3%	45µM*	·	?	2%	?
COc1cccc(NC(=S)N(Cc2ccc(Cl)cc2)Cc2ccc(C(=O)O)cc2)c1	8%	50µM*	·	-9%	5%	4%
COc1ccc(C)cc1N1C(=N)/C(=C2/Nc3ccccc3S2)C(c2ccccc2)C1=O (configuration not stated)	?	10µM*	-4%	?	-7%	?
Cc1n[nH]c(C)c1Sc1ccccc1N=Cc1cc([N+](=O)[O-])ccc1O	·	10µM*	·	·	-5%	4%
O=C(O)CN1C(=O)C2C3CC(C2C1=O)C1C(c2ccccc2)c2sc(=O)[nH]c2SC31 (configuration not stated)	18%	-19%[59 µM]	?	-23%	-29%	6%
CC1=C(C(=O)NCCc2ccc(Cl)cc2)C2(CCCCC2)OC1=O	49%	3%[59 µM]	·	3%	·	4%
O=C(NNc1nc(-c2ccc(Br)cc2)cs1)c1ccco1	30%	28µM*	-19%	-26%	-10%	-38%
CCn1c(-c2cccn(Cc3ccc(Cl)cc3Cl)c2=O)n[nH]c1=S	-9%	8.9µM*	·	-32%[11.4 µM]	-21%	5%
Cc1ccc2c(=O)cc(C(=O)Nc3sc4c(c3C(=O)NCc3ccco3)CCC4)oc2c1C	22%	-2%[59 µM]	·	-28%	·	-8%
Cc1ccc(N/C=C/C(=O)C(C)(C)C)c(O)c1	-10%	-14%	·	-32%	89µM*	?
O=C1C(c2ccccc2)=[N+]([O-])c2ccccc21	?	-11%[2.33 µM]	?	25µM*	·	10µM*
Cc1oc(C)c2c(=O)ccc3c(c12)OC(N)=C(C#N)C3c1ccccc1 (configuration not stated)	-23%	8.9µM*	-19%	-35%	-35%	?
Cc1cccc(N2CCN(C(=O)CN3C(=O)CSc4c3c(C)nn4-c3ccccc3)CC2)c1C	-10%	8%[59 µM]	·	-14%	·	-5%
N#C/C(=C/c1ccc(OCc2ccc(C(=O)O)cc2)cc1)C(=O)Nc1ccccc1	1%	50µM*	·	25µM*	-3%	79µM*
Cn1cc(S(=O)(=O)c2cccc(Cl)c2)c(=O)c2cc(F)c(N3CCCCCC3)cc21	8%	7%[59 µM]	·	-10%	·	3%
CCOC(=O)C1=C2NC(=O)c3ccccc3N2C(=O)C1	?	7.9µM*	·	?	-22%	-28%
CCc1nc2sc3c(N4CCC(C)CC4)ncnc3c2c2c1CCCC2	34%	-22%[59 µM]	·	-12%	·	2%
COc1ccccc1CNC(=O)CCc1c(C)nn(-c2ccc(N3CCCCC3)nn2)c1C	55%	-4%[59 µM]	·	-16%	·	-24%
CC(C)C[C@H](NC(=O)[C@H](Cc1ccccc1)NC(=O)[C@H](Cc1ccccc1)NC(=O)[C@@H](N)CO)C(=O)N[C@@H](CCCN=C(N)N)C(=O)N[C@@H](CC(N)=O)C(=O)O	·	·	·	·	-2%	·
Cn1nnc2c[n+](CC(=O)c3ccc4ccccc4c3)cc(Br)c21	20%	56µM*	·	-28%	9%	?
COc1ccc(-n2cc(-c3ccc4c(c3)OCO4)n(CC(=O)Nc3cccc(C)c3)c2=O)cc1	-20%	?	·	?	·	-39%
